# In the library only some 3.5% were active in any assay of this set; here they are far more common.
# KCNK3 inh: human KCNK3 channel inhibitors, primary screen, CHO cells, FluxOR thallium flux, B-score; Potassium channel subfamily K member 3 (Homo sapiens), O14649; B-score at 10 µM; hit rate 0.84% among 340,000; AID 602410, 2012; FluxOR fluorescence; hits give low values;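 active = B-score under library mean minus 4 SD, starting fluorescence ratio at most library mean plus 5 SD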;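 note: more negative B-score means stronger inhibition of thallium flux through KCNK3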
# Target sequence (O14649 whole entry, looked up): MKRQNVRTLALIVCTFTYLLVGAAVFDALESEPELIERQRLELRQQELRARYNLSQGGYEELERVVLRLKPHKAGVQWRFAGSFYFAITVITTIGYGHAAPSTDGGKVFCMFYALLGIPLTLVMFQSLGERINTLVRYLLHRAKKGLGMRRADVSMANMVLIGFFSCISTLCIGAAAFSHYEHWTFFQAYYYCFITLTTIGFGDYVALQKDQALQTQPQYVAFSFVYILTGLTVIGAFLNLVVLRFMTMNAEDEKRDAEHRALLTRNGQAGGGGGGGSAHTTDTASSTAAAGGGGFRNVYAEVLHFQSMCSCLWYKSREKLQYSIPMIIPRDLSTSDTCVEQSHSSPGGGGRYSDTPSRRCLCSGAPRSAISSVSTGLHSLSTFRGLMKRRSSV
# TMEM16A inh: TMEM16A chloride channel inhibitors, primary screen, cell-based, HTS; HEK293 TMEM16A/YFP iodide influx fluorescence, ionomycin; normalized B-score (activity score, 25-100; higher = stronger inhibition) at 10 µM; hit rate 1.2% among 310,000; AID 588511, 2011;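 active = ratio plate-corrected score three or more library SD toward inhibition, starting fluorescence score within five deviations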;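 note: score derived from kinetic fluorescence span divided by baseline fluorescence per well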
# Kir21 block: inhibitors of mouse Kir2.1 inward-rectifier potassium channel; Inward rectifier potassium channel 2 (Mus musculus), P35561; HEK293-Kir2.1, FluxOR thallium flux fluorescence; hits give low values; B-score at 10 µM; hit rate 0.85% among 310,000; AID 1672, 2009;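 active = fluorescence ratio B-score at or below minus 3 SD of library scores, with starting-brightness B-score within 2 SD, cut at about -4.2 in these data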;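 note: channel flux triggered by added potassium and thallium sulfate stimulus; B-score of peak minus minimum fluorescence over baseline after thallium stimulus; more negative B-score means stronger Kir2.1 block with less thallium influx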
# TMEM16A act: TMEM16A chloride channel activators or potentiators, primary screen, cell-based, HTS. Anoctamin-1 (Mus musculus), Q8BHY3. HEK293 TMEM16A/YFP-H148Q/I152L, iodide quench fluorescence; hits give low values. B-score at 10 µM. hit rate 0.3% among 340,000. AID 623877, 2012;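 active = fluorescence-ratio B-score plate-corrected deviation score at least 3 library SD below zero, with starting fluorescence score within 5 deviations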;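 note: channel opened by trigger with iodide after compound preincubation; score built on the fluorescence ratio of max minus min over baseline; more negative score means more quench and so TMEM16A activation or potentiation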
# KCNK9 inh: KCNK9 potassium channel inhibitors, primary screen, HEK293 cells, thallium flux | Potassium channel subfamily K member 9 (Homo sapiens), Q9NPC2 | FluxOR thallium flux fluorescence; hits give low values | B-score at 10 µM | hit rate 1.2% among 310,000 | AID 488922, 2010;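 active = ratio B-score over 3 SD below the library mean, with starting fluorescence within 5 SD of its mean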;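 note: negative B-score means less thallium flux so channel inhibition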
# Target sequence (Q9NPC2 whole entry, looked up): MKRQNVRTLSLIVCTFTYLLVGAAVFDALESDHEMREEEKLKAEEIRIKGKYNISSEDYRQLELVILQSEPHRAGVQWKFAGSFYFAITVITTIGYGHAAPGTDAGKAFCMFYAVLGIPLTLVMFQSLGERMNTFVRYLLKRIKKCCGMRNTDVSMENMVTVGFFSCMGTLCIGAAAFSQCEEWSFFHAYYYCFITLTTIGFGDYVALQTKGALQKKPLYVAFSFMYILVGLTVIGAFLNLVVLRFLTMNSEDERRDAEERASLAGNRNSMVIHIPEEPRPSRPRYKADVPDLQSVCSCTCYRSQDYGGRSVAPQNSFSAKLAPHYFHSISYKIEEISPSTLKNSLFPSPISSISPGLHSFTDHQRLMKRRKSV
# KCNK9 block conf: KCNK9 potassium channel inhibitors, confirmation, HEK293 cells, thallium flux, duplicate; FluxOR thallium flux fluorescence; inhibition, % at 10 µM; shares compounds with KCNK9 inh; AID 492992, 2010; hit rate 43% among 4,900;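 active = thallium signal inhibited by more than 5 SD of the compound-free buffer control wells, on both duplicate plates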;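 note: 0% = assay buffer control wells without compound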
# Kir2-1 spec: mouse Kir2.1 channel inhibition, confirmation, selectivity assay for KCNK9 modulator project, cell-based, HEK293, thallium flux; hit rate 4% among 4,900; inhibition, % at 10 µM; shares compounds with KCNK9 inh; Kir2.1 cells, FluxOR thallium flux fluorescence;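 active = thallium signal drop more than 5 SD beyond the mean of the no-compound control wells, seen in both duplicate plates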;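 note: signal is fluorescence rise after thallium addition divided by baseline fluorescence; plate controls were assay buffer only for no effect and full block by chlorpromazine control for full effect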
# HEK293 Tl ctr: thallium flux in non-induced HEK293 cells, confirmation, counter-screen for KCNK9 inhibitor project, cell-based, second counter screen, non-induced KCNK9-HEK293 | shares compounds with KCNK9 inh | FluxOR thallium flux | inhibition, % at 10 µM | hit rate 40% among 4,900;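 active = thallium signal drop beyond 5 SD of the untreated control mean, on both duplicate plates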;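 note: plate controls were buffer only IC0 wells for no effect and SID17386958 at its maximal inhibitory level for full effect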
# TMEM16A reconf: TMEM16A chloride channel inhibitors, confirmation, cell-based, re-confirmation; hit rate 39% among 2,300; shares compounds with TMEM16A inh; AID 652189, 2013; HEK293 TMEM16A/YFP-H148Q, iodide quench fluorescence; ionomycin added to raise cell calcium; inhibition, % at 10 µM;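 active = mean duplicate percent inhibition, scaled so buffer wells are 0 and the reference blocker 100, over three buffer SD above buffer mean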
# HEK293 Ca mobil: calcium mobilization in TMEM16A/YFP HEK293 cells, confirmation, counter-screen for TMEM16A inhibitor project; AID 652231, 2013; shares compounds with TMEM16A inh; calcium response (% of ionomycin), % at 10 µM; Fluo4 calcium mobilization; hit rate 2% among 2,300;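 active = duplicate-averaged calcium signal over 20% of the ionomycin maximum, relative to buffer baseline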;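 note: each well's signal is peak minus trough fluorescence divided by its pre-addition baseline; 0% = buffer wells and 100% = ionomycin wells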
# YFP-HEK293 quench: iodide YFP quench changes in parental YFP-HEK293, counter-screen for TMEM16A inhibitor project, cell-based. shares compounds with TMEM16A inh. ionomycin. YFP ratio F(max-min)/F0 at 10 µM. 2,300 tested, under 10 active;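 active = yellow fluorescent protein signal ratio exceeding the buffer control mean by over 5 SD of those controls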;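 note: ratio is mean of duplicate wells from kinetic YFP trace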
# ClC-1 rat inh: ClC-1 chloride channel inhibition, selectivity assay for TMEM16A inhibitor project, cell-based, voltage-dependent ClC-1 | ratio percent, % at 10 µM | 2,300 tested, under 10 active | shares compounds with TMEM16A inh | CHO ClC-1-YFP, iodide influx fluorescence quench; iodide control reads 0, buffer control 100;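 active = duplicate-mean ratio percent above the mean of iodide-only control wells, which defines zero, plus 5 of their SD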;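 note: higher percent means stronger block of ClC-1 iodide influx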
# KCNK3 inh conf: retest of human KCNK3 channel inhibitors, confirmation, CHO cells, FluxOR thallium flux, triplicate; ratio percent of control, % at 10 µM; FluxOR fluorescence; 0% buffer, 100% carvedilol maximal block; AID 651638, 2012; shares compounds with KCNK3 inh; hit rate 99% among 2,400;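 active = ratio percent of control, averaged over triplicates, above buffer control mean plus 5 SD, cut at about 64% in these data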;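 note: ratio is the fluorescence rise from min to max over baseline after thallium stimulus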
# KCNK3 uninduced: thallium flux inhibition in non-induced cells, primary screen, counter-screen for KCNK3 inhibitor project, cell-based, non-induced KCNK3 line, FluxOR thallium, triplicate; shares compounds with KCNK3 inh; non-induced KCNK3 parental cells; hits give low values; thallium flux ratio (lower = more inhibition) at 10 µM; hit rate 40% among 2,400; AID 651747, 2012;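 active = thallium flux ratio, averaged over three wells, more than 5 SD below the buffer control mean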;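 note: host cells are CHO cells without KCNK3 induction; ratio is peak minus trough fluorescence over baseline then normalized to buffer controls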
# Starred values were filed as active, the others as inactive; i = inactive; / = no result shown.
SMILES,KCNK3 inh,TMEM16A inh,Kir21 block,TMEM16A act,KCNK9 inh,KCNK9 block conf,Kir2-1 spec,HEK293 Tl ctr,KCNK3 inh conf,KCNK3 uninduced,others
Cc1cccc(C)c1NC(=S)Nc1ccc(Cl)c(Cl)c1,-12*,i,-0.49,i,-9.1*,48%*,i,i,86*,0.14*,
COC(=O)C[C@H]1c2cc(C(F)(F)F)ccc2S(=O)(=O)N1Cc1ccccc1OC,i,i,-1.2,i,i,/,/,/,/,/,
Cc1ccc(-c2[nH]ncc2/C=C(\C#N)C(=O)NC2CCCCC2)cc1,i,i,0.6,i,i,i,i,i,/,/,
COc1ccc(NC(=O)c2ccccc2OCc2ccc(F)cc2)c(OC)c1,-11*,i,0.58,i,-12*,72%*,i,32%*,108*,i,
CCc1nnc(NS(=O)(=O)c2ccc(NCc3cc(Br)ccc3O)cc2)s1,i,i,2.3,i,i,i,i,i,/,/,
CCCCOC1(c2ccccc2)OC(=O)c2ccccc21 (stereo not drawn),i,i,-0.17,i,-16*,54%*,i,52%*,101*,i,
CCn1cc(C(=O)N[C@@H](CCSC)C(=O)NCCCN2CCOCC2)c(=O)c2cc3c(cc21)OCO3,i,i,-1.4,i,i,/,/,/,/,/,
O=C(NNC(=O)c1cc(-c2ccc(Cl)cc2)nc2ccccc12)c1csc(N2CCOCC2)n1,-9*,i,0.14,i,-10*,28%*,i,i,80*,i,
NC(=O)CSc1nc(-c2ccccc2)nc2ccccc12,i,i,0.04,/,i,/,/,/,/,/,
O=C(NC1CCCCC1)N(Cc1ccccc1)Cc1ccco1,i,i,0.28,i,i,/,/,/,/,/,
Cc1nc(N2CCC(C)CC2)c2c(C)c(C(=O)Nc3cccc(C(F)(F)F)c3)sc2n1,-9.4*,i,1.4,i,i,i,i,30%*,126*,0.13*,
Cc1ccc(C(=O)COC(=O)CSc2cccc3cccnc23)c(C)c1,i,i,0.55,i,i,i,i,i,/,/,
O=C(NCC(c1ccc(F)cc1)N1CCOCC1)c1ccc([N+](=O)[O-])o1 (stereo not drawn),i,/,/,i,/,/,/,/,/,/,
COc1ccc(NC2CCCN(C(=O)c3cccs3)C2)cc1 (stereo not drawn),i,i,-1.1,i,i,i,i,i,/,/,
N#Cc1c(SCc2ccccc2)sc(C(=O)c2ccccc2)c1N,i,i,-0.4,i,i,/,/,/,/,/,
CCC(CC)COC(=O)C(C#N)c1nc2ccccc2nc1N1CCOCC1 (stereo not drawn),-12*,i,-0.11,i,-16*,66%*,i,49%*,104*,0.13*,
Cc1cccc(OCCCCCn2ccnc2)c1C,i,i,-1.3,i,i,i,i,i,/,/,
Cc1cc(OCC(=O)OCC(=O)NCCN2C(=O)CSC2=O)ccc1Cl,i,/,/,i,/,/,/,/,/,/,
O=C(CSc1ccccn1)N1CCN(c2ccccc2)CC1,i,i,-1.6,i,i,/,/,/,/,/,
CCc1ccc(-c2cc(C)no2)cc1S(=O)(=O)N1CCOc2ccc(C)cc21,-11*,i,0.43,i,-8.9*,48%*,i,33%*,125*,0.16*,
CCOC(=O)c1c(S(=O)(=O)Nc2ccc(F)cc2C)c(C)n(C)c1C,-9.5*,i,0.1,i,-14*,64%*,i,26%*,116*,i,
CN(C)S(=O)(=O)c1cccc(COC(=O)c2ccc(Cl)cc2O)c1,-9.5*,100*,1.4,i,-8.3*,50%*,i,26%*,131*,i,TMEM16A reconf=28%*;HEK293 Ca mobil=i;YFP-HEK293 quench=-0.88;ClC-1 rat inh=-24
CCn1cc(CCCC(=O)NCc2cccnc2)c2ccccc21,i,i,-1.6,i,i,/,/,/,/,/,
COc1cccc(NC(=O)c2ccc(-c3ccc([N+](=O)[O-])cc3)o2)c1,i,i,0.66,i,i,/,/,/,/,/,
CCOC(=O)C(C)Sc1nc(-c2ccco2)cc(C(F)(F)F)c1C#N (stereo not drawn),-12*,i,-4.9,i,-16*,70%*,i,44%*,98*,0.13*,
CCn1nnnc1SCC(=O)c1ccc(NC(C)=O)cc1,i,i,-0.37,i,i,/,/,/,/,/,
CN(C)c1nc(NCc2ccccc2)nc(N/N=C/c2ccc(Cl)cc2Cl)n1,i,i,0.01,i,i,i,i,i,/,/,

# Assay outcomes: PubChem, Johns Hopkins Ion Channel Center
